Numbering of substitutions follows the chain as printed.
How the values were obtained:
Test in all cases: PBM; 200 nM protein, PBS
Conditions in all cases: dsDNA, one strand shown
NKX2-4 [1] = target: T1, NKX2-4 (Homo sapiens, UniProt Q9H2Z4 175-261, P217L)
T1 sequence: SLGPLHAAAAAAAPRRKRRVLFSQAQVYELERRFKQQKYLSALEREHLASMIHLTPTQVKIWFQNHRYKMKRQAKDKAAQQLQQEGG

NKX2-4 [2] = target: T2, NKX2-4 (Homo sapiens, UniProt Q9H2Z4 175-261, T231S)
T2 sequence: T1 sequence with L43P, T57S

NKX2-4 [3] = target: T3, NKX2-4 (Homo sapiens, UniProt Q9H2Z4 175-261)
T3 sequence: T1 sequence with L43P

NKX2-4 [4] = target: T4, NKX2-4 (Homo sapiens, UniProt Q9H2Z4 175-261, R246Q)
T4 sequence: T1 sequence with L43P, R72Q

Sequence | binding signal (NKX2-4 [1]) | binding signal (NKX2-4 [2]) | binding signal (NKX2-4 [3]) | binding signal (NKX2-4 [4])
ATCCGGTG | 9.47 upbm affinity estimate (log intensity, higher = more binding, comparable within an allelic series) | 9.42 upbm affinity estimate (log intensity, higher = more binding, comparable within an allelic series) | 9.41 upbm affinity estimate (log intensity, higher = more binding, comparable within an allelic series) | 9.45 upbm affinity estimate (log intensity, higher = more binding, comparable within an allelic series)
AAGAGGGG | 11.9 upbm affinity estimate (log intensity, higher = more binding, comparable within an allelic series) | 12.2 upbm affinity estimate (log intensity, higher = more binding, comparable within an allelic series) | 11.8 upbm affinity estimate (log intensity, higher = more binding, comparable within an allelic series) | 12.1 upbm affinity estimate (log intensity, higher = more binding, comparable within an allelic series)
GATCGGCC | 9.8 upbm affinity estimate (log intensity, higher = more binding, comparable within an allelic series) | 9.89 upbm affinity estimate (log intensity, higher = more binding, comparable within an allelic series) | 9.87 upbm affinity estimate (log intensity, higher = more binding, comparable within an allelic series) | 9.9 upbm affinity estimate (log intensity, higher = more binding, comparable within an allelic series)
ACCTGGGC | 9.66 upbm affinity estimate (log intensity, higher = more binding, comparable within an allelic series) | 9.68 upbm affinity estimate (log intensity, higher = more binding, comparable within an allelic series) | 9.7 upbm affinity estimate (log intensity, higher = more binding, comparable within an allelic series) | 9.78 upbm affinity estimate (log intensity, higher = more binding, comparable within an allelic series)
AAACCCCC | 9.69 upbm affinity estimate (log intensity, higher = more binding, comparable within an allelic series) | 9.77 upbm affinity estimate (log intensity, higher = more binding, comparable within an allelic series) | 9.71 upbm affinity estimate (log intensity, higher = more binding, comparable within an allelic series) | 9.65 upbm affinity estimate (log intensity, higher = more binding, comparable within an allelic series)
ATCGGAGC | 9.93 upbm affinity estimate (log intensity, higher = more binding, comparable within an allelic series) | 9.93 upbm affinity estimate (log intensity, higher = more binding, comparable within an allelic series) | 9.9 upbm affinity estimate (log intensity, higher = more binding, comparable within an allelic series) | 10 upbm affinity estimate (log intensity, higher = more binding, comparable within an allelic series)
AAAATGCG | 9.82 upbm affinity estimate (log intensity, higher = more binding, comparable within an allelic series) | 9.83 upbm affinity estimate (log intensity, higher = more binding, comparable within an allelic series) | 9.74 upbm affinity estimate (log intensity, higher = more binding, comparable within an allelic series) | 9.92 upbm affinity estimate (log intensity, higher = more binding, comparable within an allelic series)
ACGCCGCA | 9.67 upbm affinity estimate (log intensity, higher = more binding, comparable within an allelic series) | 9.65 upbm affinity estimate (log intensity, higher = more binding, comparable within an allelic series) | 9.64 upbm affinity estimate (log intensity, higher = more binding, comparable within an allelic series) | 9.74 upbm affinity estimate (log intensity, higher = more binding, comparable within an allelic series)
ACCGTTAC | 9.89 upbm affinity estimate (log intensity, higher = more binding, comparable within an allelic series) | 9.95 upbm affinity estimate (log intensity, higher = more binding, comparable within an allelic series) | 9.88 upbm affinity estimate (log intensity, higher = more binding, comparable within an allelic series) | 9.92 upbm affinity estimate (log intensity, higher = more binding, comparable within an allelic series)
ACGAGTAT | 11.5 upbm affinity estimate (log intensity, higher = more binding, comparable within an allelic series) | 11.7 upbm affinity estimate (log intensity, higher = more binding, comparable within an allelic series) | 11.4 upbm affinity estimate (log intensity, higher = more binding, comparable within an allelic series) | 11.6 upbm affinity estimate (log intensity, higher = more binding, comparable within an allelic series)
CTCGAGTA | 12.3 upbm affinity estimate (log intensity, higher = more binding, comparable within an allelic series) | 12.6 upbm affinity estimate (log intensity, higher = more binding, comparable within an allelic series) | 12.1 upbm affinity estimate (log intensity, higher = more binding, comparable within an allelic series) | 12.6 upbm affinity estimate (log intensity, higher = more binding, comparable within an allelic series)
ATGCGTCC | 9.7 upbm affinity estimate (log intensity, higher = more binding, comparable within an allelic series) | 9.56 upbm affinity estimate (log intensity, higher = more binding, comparable within an allelic series) | 9.58 upbm affinity estimate (log intensity, higher = more binding, comparable within an allelic series) | 9.59 upbm affinity estimate (log intensity, higher = more binding, comparable within an allelic series)
CAAGAGGA | 12 upbm affinity estimate (log intensity, higher = more binding, comparable within an allelic series) | 12.3 upbm affinity estimate (log intensity, higher = more binding, comparable within an allelic series) | 12 upbm affinity estimate (log intensity, higher = more binding, comparable within an allelic series) | 12.4 upbm affinity estimate (log intensity, higher = more binding, comparable within an allelic series)
CTACTCAA | 12.1 upbm affinity estimate (log intensity, higher = more binding, comparable within an allelic series) | 12.5 upbm affinity estimate (log intensity, higher = more binding, comparable within an allelic series) | 12 upbm affinity estimate (log intensity, higher = more binding, comparable within an allelic series) | 12.4 upbm affinity estimate (log intensity, higher = more binding, comparable within an allelic series)
AGCTCGCG | 9.6 upbm affinity estimate (log intensity, higher = more binding, comparable within an allelic series) | 9.58 upbm affinity estimate (log intensity, higher = more binding, comparable within an allelic series) | 9.62 upbm affinity estimate (log intensity, higher = more binding, comparable within an allelic series) | 9.63 upbm affinity estimate (log intensity, higher = more binding, comparable within an allelic series)
CTCAAGCA | 11.8 upbm affinity estimate (log intensity, higher = more binding, comparable within an allelic series) | 12.1 upbm affinity estimate (log intensity, higher = more binding, comparable within an allelic series) | 11.8 upbm affinity estimate (log intensity, higher = more binding, comparable within an allelic series) | 12.2 upbm affinity estimate (log intensity, higher = more binding, comparable within an allelic series)

Sequence | binding signal (NKX2-4 [1]) | binding signal (NKX2-4 [2]) | binding signal (NKX2-4 [3]) | binding signal (NKX2-4 [4])
CAGCCCAG | 9.47 upbm affinity estimate (log intensity, higher = more binding, comparable within an allelic series) | 9.32 upbm affinity estimate (log intensity, higher = more binding, comparable within an allelic series) | 9.45 upbm affinity estimate (log intensity, higher = more binding, comparable within an allelic series) | 9.54 upbm affinity estimate (log intensity, higher = more binding, comparable within an allelic series)
AGTGGTTC | 11.8 upbm affinity estimate (log intensity, higher = more binding, comparable within an allelic series) | 12 upbm affinity estimate (log intensity, higher = more binding, comparable within an allelic series) | 11.8 upbm affinity estimate (log intensity, higher = more binding, comparable within an allelic series) | 12.1 upbm affinity estimate (log intensity, higher = more binding, comparable within an allelic series)
CTTGAGGA | 11.9 upbm affinity estimate (log intensity, higher = more binding, comparable within an allelic series) | 12.3 upbm affinity estimate (log intensity, higher = more binding, comparable within an allelic series) | 11.8 upbm affinity estimate (log intensity, higher = more binding, comparable within an allelic series) | 12.2 upbm affinity estimate (log intensity, higher = more binding, comparable within an allelic series)
GACACCGC | 9.33 upbm affinity estimate (log intensity, higher = more binding, comparable within an allelic series) | 9.29 upbm affinity estimate (log intensity, higher = more binding, comparable within an allelic series) | 9.43 upbm affinity estimate (log intensity, higher = more binding, comparable within an allelic series) | 9.52 upbm affinity estimate (log intensity, higher = more binding, comparable within an allelic series)
CGGTCGTA | 9.63 upbm affinity estimate (log intensity, higher = more binding, comparable within an allelic series) | 9.64 upbm affinity estimate (log intensity, higher = more binding, comparable within an allelic series) | 9.66 upbm affinity estimate (log intensity, higher = more binding, comparable within an allelic series) | 9.81 upbm affinity estimate (log intensity, higher = more binding, comparable within an allelic series)
GGCGTGCA | 9.59 upbm affinity estimate (log intensity, higher = more binding, comparable within an allelic series) | 9.54 upbm affinity estimate (log intensity, higher = more binding, comparable within an allelic series) | 9.62 upbm affinity estimate (log intensity, higher = more binding, comparable within an allelic series) | 9.63 upbm affinity estimate (log intensity, higher = more binding, comparable within an allelic series)
CTACTTCA | 12.4 upbm affinity estimate (log intensity, higher = more binding, comparable within an allelic series) | 12.6 upbm affinity estimate (log intensity, higher = more binding, comparable within an allelic series) | 12.2 upbm affinity estimate (log intensity, higher = more binding, comparable within an allelic series) | 12.8 upbm affinity estimate (log intensity, higher = more binding, comparable within an allelic series)
TGCCCCCA | 9.77 upbm affinity estimate (log intensity, higher = more binding, comparable within an allelic series) | 9.8 upbm affinity estimate (log intensity, higher = more binding, comparable within an allelic series) | 9.76 upbm affinity estimate (log intensity, higher = more binding, comparable within an allelic series) | 9.88 upbm affinity estimate (log intensity, higher = more binding, comparable within an allelic series)
GCACTCGA | 12.5 upbm affinity estimate (log intensity, higher = more binding, comparable within an allelic series) | 13 upbm affinity estimate (log intensity, higher = more binding, comparable within an allelic series) | 12.5 upbm affinity estimate (log intensity, higher = more binding, comparable within an allelic series) | 13.1 upbm affinity estimate (log intensity, higher = more binding, comparable within an allelic series)
CGCGGCCC | 9.94 upbm affinity estimate (log intensity, higher = more binding, comparable within an allelic series) | 9.93 upbm affinity estimate (log intensity, higher = more binding, comparable within an allelic series) | 10 upbm affinity estimate (log intensity, higher = more binding, comparable within an allelic series) | 9.94 upbm affinity estimate (log intensity, higher = more binding, comparable within an allelic series)
CACGGCTA | 9.31 upbm affinity estimate (log intensity, higher = more binding, comparable within an allelic series) | 9.28 upbm affinity estimate (log intensity, higher = more binding, comparable within an allelic series) | 9.21 upbm affinity estimate (log intensity, higher = more binding, comparable within an allelic series) | 9.29 upbm affinity estimate (log intensity, higher = more binding, comparable within an allelic series)
CCAGAGAC | 9.71 upbm affinity estimate (log intensity, higher = more binding, comparable within an allelic series) | 9.67 upbm affinity estimate (log intensity, higher = more binding, comparable within an allelic series) | 9.71 upbm affinity estimate (log intensity, higher = more binding, comparable within an allelic series) | 9.63 upbm affinity estimate (log intensity, higher = more binding, comparable within an allelic series)
CGCACGCG | 9.51 upbm affinity estimate (log intensity, higher = more binding, comparable within an allelic series) | 9.45 upbm affinity estimate (log intensity, higher = more binding, comparable within an allelic series) | 9.53 upbm affinity estimate (log intensity, higher = more binding, comparable within an allelic series) | 9.45 upbm affinity estimate (log intensity, higher = more binding, comparable within an allelic series)
GCAAGTGC | 11.9 upbm affinity estimate (log intensity, higher = more binding, comparable within an allelic series) | 12.1 upbm affinity estimate (log intensity, higher = more binding, comparable within an allelic series) | 11.7 upbm affinity estimate (log intensity, higher = more binding, comparable within an allelic series) | 12.2 upbm affinity estimate (log intensity, higher = more binding, comparable within an allelic series)
CTAGGCCA | 9.82 upbm affinity estimate (log intensity, higher = more binding, comparable within an allelic series) | 9.87 upbm affinity estimate (log intensity, higher = more binding, comparable within an allelic series) | 9.84 upbm affinity estimate (log intensity, higher = more binding, comparable within an allelic series) | 9.9 upbm affinity estimate (log intensity, higher = more binding, comparable within an allelic series)
CGTTTGGC | 9.62 upbm affinity estimate (log intensity, higher = more binding, comparable within an allelic series) | 9.4 upbm affinity estimate (log intensity, higher = more binding, comparable within an allelic series) | 9.47 upbm affinity estimate (log intensity, higher = more binding, comparable within an allelic series) | 9.6 upbm affinity estimate (log intensity, higher = more binding, comparable within an allelic series)

Source: paper PMC11006913
